The source of these data is PubChem BioAssay (EPA / NIEHS).

Each structure is given as a SMILES string. Records with an inconclusive call do not appear. Calls of active or inactive are those of the source. The calls were made as follows: active = hit-call score of the fitted dose curve at least 0.9, where 1 is the maximum; inconclusive = response in the unintended direction; inactive = score below 0.9.

Assay [1] addresses THRA (gene 7067) (UniProt P10827). Put plainly: TOX21_TRA_COA_Antagonist_Followup_ratio: Tox21 Thyroid Hormone Receptor alpha Antagonism through Coactivator Recruitment Follow-Up Assay, Ratio (AID 2283953). The method in brief: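 GST-TRα LBD 2.5 nM, BSA 0.10%, + cpd; then FITC-SRC-2 peptide 200 nM + Tb-anti-GST Ab 2 nM. TR-FRET ratio 520/495 nm. Norm: DMSO = 0%, T3 = 100%.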
Assay [2] concerns the target THRB (gene 7068) (UniProt P10828). In words: TOX21_TRB_BLA_Antagonist_Followup_ratio: Tox21 Thyroid Hormone Receptor beta Antagonism Beta-lactamase (BLA) Follow-Up Assay, Ratio (AID 2283958). The text has this: The GeneBLAzer TRb-UAS-bla HEK293T assay kit for human TRb (ThermoFisherScientific Catalog No. K1684) was used as a secondary assay for specificity (TRb-bla).This assay contained the ligand-binding domain (LBD) of the human TRb fused to the DNA-binding domain of GAL4 stably integrated in the GeneBLAzer UAS-bla HEK293Tcell line. The reporter gene, b-lactamase, is under the transcriptional control of a UAS that binds the GAL4 DNA-binding domain. A cell viability assay was run in parallel for these cells as well using the CellTiter-Glo viability assay kit.TOX21_TRB_BLA_Antagonist_Followup_ratio is an assay readout measuring reporter gene via receptor activity and designed using inducible reporter (beta lactamase induction) detected with GAL4 b-lactamase reporter gene. The signal is derived from the ratio of cleaved (ch2) to uncleaved (ch1) reporter gene substrate used as the measure of target activity.Data from the assay component TOX21_TRB_BLA_Antagonist_Followup_ratio was analyzed into 1 assay endpoint. This assay endpoint, TOX21_TRB_BLA_Antagonist_Followup_ratio, was analyzed in the positive analysis fitting direction relative to DMSO as the negative control and baseline of activity. Using a type of inducible reporter, loss-of-signal activity can be used to understand changes in the reporter gene as they relate to the gene THRB. […]

Assay [3] shares this target. In words: TOX21_TRB_COA_Antagonist_Followup_ratio: Tox21 Thyroid Hormone Receptor beta Antagonism through Coactivator Recruitment Follow-Up Assay, Ratio (AID 2283967). The text has this: TOX21_TRb_COA_Antagonist_Followup is a secondary assay for specificity for the TOX21_TR_GH3_LUC_Agonist assay. The LanthaScreen TR-FRET TR coactivator assay kits were used to determine TR activity in a cell-free functional assay. A time-resolved fluorescence resonance energy transfer (TR-FRET) signal was indicative of coactivator (SRC-2) recruitment.TOX21_TRB_COA_Antagonist_Followup_ratio is assay component calculated in the TOX21_TRB_COA_Antagonist_Followup assay. The TR-FRET ratio of acceptor emission (ch2) to donor emission (ch1) is indicative of the resonance energy transfer to the fluorescein tag on the coactivator peptide following recruitment to the receptor.Data from the assay component TOX21_TRB_COA_Antagonist_Followup_ratio was analyzed into 1 assay endpoint. This assay endpoint, TOX21_TRB_COA_Antagonist_Followup_ratio, was analyzed in the positive analysis fitting direction relative to DMSO as the negative control and baseline of activity. Using a type of inducible reporter, loss-of-signal activity can be used to understand changes in the reporter gene as they relate to the gene THRB. Furthermore, this assay endpoint can be referred to as a primary readout, because this assay has produced multiple assay endpoints and this ratio serves a reporter gene function to understand target activity. […]

Assay [4] addresses Retinoic acid receptor RXR-alpha (Homo sapiens) (UniProt P19793). In words: TOX21_TR_RXR_BLA_Antagonist_Followup_ratio: Tox21 Thyroid Hormone Receptor beta Retinoid X Receptor alpha (RXRa) Antagonism Beta-lactamase (BLA) Follow-Up Assay, Ratio (AID 2283972). Summed up:
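HEK293T RXRa-bla, 2% charcoal-stripped FBS medium, 16 h compound exposure at 37C, qHTS 11 conc x3. CCF4 FRET ratio ch2/ch1 (460:530), DMSO = baseline, loss-of-signal fit.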

A short description of assay [5]: TOX21_TR_RXR_BLA_Agonist_Followup_viability: Viability Assessment in the Tox21 Thyroid Hormone Receptor beta Retinoid X Receptor alpha (RXRa) Agonism Beta-lactamase (BLA) Follow-Up Assay (AID 2283970). Summed up:
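Viability counter-screen run alongside the RXRa bla follow-up: HEK293T reporter cells were treated for 16h at 37C in stripped-serum medium, then ATP was quantified by luciferase-coupled CellTiter-Glo. Decreased signal relative to DMSO marked cytotoxicity.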

THRB (gene 7068), sequence (P10828 whole entry, looked up, the tested form may be a part): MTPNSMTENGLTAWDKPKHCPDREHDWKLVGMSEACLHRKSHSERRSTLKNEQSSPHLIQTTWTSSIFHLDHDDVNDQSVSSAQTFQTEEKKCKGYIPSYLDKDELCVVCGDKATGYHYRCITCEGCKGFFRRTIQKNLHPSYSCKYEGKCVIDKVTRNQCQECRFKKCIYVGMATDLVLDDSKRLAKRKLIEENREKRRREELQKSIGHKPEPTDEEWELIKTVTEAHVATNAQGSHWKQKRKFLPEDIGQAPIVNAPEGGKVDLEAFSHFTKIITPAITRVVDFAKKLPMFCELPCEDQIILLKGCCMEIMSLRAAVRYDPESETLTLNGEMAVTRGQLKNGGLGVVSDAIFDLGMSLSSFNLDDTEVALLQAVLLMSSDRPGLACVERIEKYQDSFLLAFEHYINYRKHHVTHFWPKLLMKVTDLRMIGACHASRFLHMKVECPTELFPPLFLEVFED
THRA (gene 7067), sequence (P10827 whole entry, looked up, the tested form may be a part): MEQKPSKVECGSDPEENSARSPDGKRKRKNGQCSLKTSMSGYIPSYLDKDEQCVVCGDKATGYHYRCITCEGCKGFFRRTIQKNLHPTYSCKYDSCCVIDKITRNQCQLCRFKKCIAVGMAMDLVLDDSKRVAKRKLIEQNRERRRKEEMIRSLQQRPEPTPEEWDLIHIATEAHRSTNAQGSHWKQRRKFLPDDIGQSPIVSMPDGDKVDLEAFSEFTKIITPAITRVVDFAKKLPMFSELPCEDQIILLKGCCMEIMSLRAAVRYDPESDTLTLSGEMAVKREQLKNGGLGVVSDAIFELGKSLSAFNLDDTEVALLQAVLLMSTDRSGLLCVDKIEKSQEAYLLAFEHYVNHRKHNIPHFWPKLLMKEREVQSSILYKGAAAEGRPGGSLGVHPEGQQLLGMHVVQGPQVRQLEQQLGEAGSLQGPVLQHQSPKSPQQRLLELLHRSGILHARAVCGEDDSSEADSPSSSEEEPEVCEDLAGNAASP
Retinoic acid receptor RXR-alpha (Homo sapiens), sequence (P19793 whole entry, looked up): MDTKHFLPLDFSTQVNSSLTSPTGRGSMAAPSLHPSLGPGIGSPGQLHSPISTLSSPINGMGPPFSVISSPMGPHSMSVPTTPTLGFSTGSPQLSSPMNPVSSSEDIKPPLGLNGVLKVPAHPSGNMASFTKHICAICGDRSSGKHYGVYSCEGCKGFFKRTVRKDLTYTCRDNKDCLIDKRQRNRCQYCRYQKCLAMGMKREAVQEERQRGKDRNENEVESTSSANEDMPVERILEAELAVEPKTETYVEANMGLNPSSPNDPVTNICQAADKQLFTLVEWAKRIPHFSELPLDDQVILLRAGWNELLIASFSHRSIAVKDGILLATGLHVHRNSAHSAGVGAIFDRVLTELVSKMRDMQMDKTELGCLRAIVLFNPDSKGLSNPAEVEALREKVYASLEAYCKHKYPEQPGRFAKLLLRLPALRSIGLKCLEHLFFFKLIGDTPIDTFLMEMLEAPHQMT

For `CC(=O)[C@H]1CC[C@H]2[C@@H]3CCC4=CC(=O)CC[C@]4(C)[C@H]3CC[C@]12C`, the outcome in assay [1], in assay [2] and in assay [3] was inactive.

Take `C[C@]12C[C@H](O)[C@H]3[C@@H](CCC4=CC(=O)CC[C@@]43C)[C@@H]1CC[C@@H]2C(=O)CO`: the outcome in assay [1] and in assay [2] was inactive.

Take `C[C@]12CC[C@@H]3c4ccc(O)cc4C[C@@H](CCCCCCCCCS(=O)CCCC(F)(F)C(F)(F)F)[C@H]3[C@@H]1CC[C@@H]2O` (some centres undefined): the result in assay [3] and in assay [4] was inactive.

`COC(=O)c1ccc(I)cc1S(=O)(=O)NC(=O)Nc1nc(C)nc(OC)n1`: the call in assay [5] was inactive.

As for `CCNc1nc(N)nc(Cl)n1`, the outcome in assay [5] was inactive.
